Assay [1] has as its target Androgen receptor (Homo sapiens) (UniProt P10275). Description: qHTS assay to identify small molecule antagonists of the androgen receptor (AR) signaling pathway using the MDA cell line in the presence of 0.5 nM R1881 (AID 1259243). Also: potency is read from the fitted curve at half-maximal effect; nearly all actives have a fitted effect of over 50% in size. An outline of the steps: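 Antagonist mode quantitative HTS in MDA-kb2 MMTV-luciferase cells, agonist R1881 at 0.5 nM final, 16 hr exposure at 37C and 0% CO2, luminescent detection.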

Assay [2] can be described thus: qHTS assay to identify small molecule HDAC inhibitors (AID 1259364).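 Also: wild-type HCT-116 cells with endogenous class I/II HDAC activity; top concentration of the series differs between compounds; nearly all actives have a fitted effect of over 45% in size.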 Put shortly: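 Quantitative high-throughput format: overnight-seeded HCT-116 cells got compounds for 2 hr at 37C; HDAC-Glo I/II reagent added, 30 min RT, luminescence measured.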
Assay [3] in a line: qHTS assay to identify small molecule antagonists of the sonic hedgehog signaling (Shh) pathway - cell viability counter screen (AID 1259367). Also: nearly all actives have a fitted effect of over 55% in size. Also: potency is read from the fitted curve at half-maximal effect. An outline of the steps: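 Viability was read by CellTiter-Fluor fluorescence in the same wells, reagent added 23 hr into compound treatment and incubated 1 hr at 37C. The 3T3 Gli1-Luc reporter cells (2,000/well) received conditioned medium after compound and ran 24 hr.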
A general note: In qHTS, concentration-response curves come from the screen itself.

A short description of assay [4]: qHTS assay to identify small molecule agonists of the sonic hedgehog signaling (Shh) pathway (AID 1259368; calls by dose curve;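 also: NIH/3T3-derived 3T3Gli1-Luc cells carrying a stable Gli1-driven firefly luciferase reporter; series mostly up to about 92 µM; nearly all actives have a fitted effect of over 15% in size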). Put shortly:
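Quantitative high-throughput format using a Gli1-driven firefly luciferase reporter line derived from NIH/3T3 cells. After a 24 hr compound treatment at 37 C and 5% CO2, luminescence reported Gli1 response element activity.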

Assay [5] in a line: qHTS assay to identify small molecule antagonists of the sonic hedgehog signaling (Shh) pathway (AID 1259369; calls by dose curve; also: nearly all actives have a fitted effect of over 45% in size; also: potency is read from the fitted curve at half-maximal effect). An outline of the steps:
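Stable Gli1-Luc reporter NIH/3T3 clone; quantitative HTS in stimulated mode with conditioned medium. Luminescence measured after 24hr compound treatment at 37 C.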

Assay [6] can be described thus: qHTS assay to identify small molecule agonists of the androgen receptor (AR) signaling pathway in the presence of an antagonist - cell viability counter screen (AID 1259379). Also: nearly all actives have a fitted effect of over 25% in size. Also: potency is read from the fitted curve at half-maximal effect. An outline of the steps: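 Nilutamide-containing (3.0uM final) MDA-kb2 cultures, 3,000 cells/well, were treated with compounds across 15 concentrations. After 16 hr at 37C with no CO2, cell viability was determined by CellTiter-Fluor fluorescence in the luciferase assay wells.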

Assay [7] concerns the target Androgen receptor (Homo sapiens) (UniProt P10275). Description: qHTS assay to identify small molecule agonists of the androgen receptor (AR) signaling pathway in the presence of an antagonist (AID 1259381; calls by dose curve; also: nearly all actives have a fitted effect of over 15% in size). Put shortly: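 Reporter-gene luminescence from MDA-kb2 cells exposed 16hr at 37C (0% CO2) to 15-point compound titrations with 3.0uM final nilutamide as AR antagonist.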

Assay [8] can be described thus: qHTS assay to identify small molecule antagonists of the estrogen receptor beta (ER-beta) signaling pathway - cell viability counter screen (AID 1259382). Also: nearly all actives have a fitted effect of over 55% in size. Also: potency is read from the fitted curve at half-maximal effect. Put shortly:
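Viability is scored by CellTiter-Glo luminescence (30 min, room temperature) in ER-beta-UAS-bla HEK293T wells already read for reporter fluorescence. Compound exposure lasts 16 hr at 37C alongside 1nM 17-beta-estradiol in charcoal-stripped serum medium.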

Assay [9] is described as follows: qHTS assay to identify small molecule agonists or antagonists of the thyroid stimulating hormone receptor (TSHR) signaling pathway - wild type cell line counter screen (AID 1259384; calls by dose curve). Put shortly:
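Counter screen in untransfected Hek293: compounds (15-point titration, triplicate) plus phosphodiesterase inhibitor Ro20-1724 added after 18 h plating; 30 min RT. Intracellular cAMP via competitive d2/cryptate immunoassay, 1 h incubation.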

Assay [10] deals with Thyrotropin receptor (Homo sapiens) (UniProt P16473). Nature of the assay: qHTS assay to identify small molecule antagonists of the thyroid stimulating hormone receptor (TSHR) signaling pathway (AID 1259385; calls by dose curve; also: nearly all actives have a fitted effect of over 20% in size; also: potency is read from the fitted curve at half-maximal effect). An outline of the steps: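 Antagonist mode: compound-treated TSHR-expressing HEK293 cells were stimulated with 1.5 ng/mL TSH (final) in presence of Ro20-1724 for 30 min at RT. HTRF cAMP detection after 1 h; each compound tested at 15 concentrations, triplicate.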
Thyrotropin receptor (Homo sapiens), sequence (P16473 whole entry, looked up): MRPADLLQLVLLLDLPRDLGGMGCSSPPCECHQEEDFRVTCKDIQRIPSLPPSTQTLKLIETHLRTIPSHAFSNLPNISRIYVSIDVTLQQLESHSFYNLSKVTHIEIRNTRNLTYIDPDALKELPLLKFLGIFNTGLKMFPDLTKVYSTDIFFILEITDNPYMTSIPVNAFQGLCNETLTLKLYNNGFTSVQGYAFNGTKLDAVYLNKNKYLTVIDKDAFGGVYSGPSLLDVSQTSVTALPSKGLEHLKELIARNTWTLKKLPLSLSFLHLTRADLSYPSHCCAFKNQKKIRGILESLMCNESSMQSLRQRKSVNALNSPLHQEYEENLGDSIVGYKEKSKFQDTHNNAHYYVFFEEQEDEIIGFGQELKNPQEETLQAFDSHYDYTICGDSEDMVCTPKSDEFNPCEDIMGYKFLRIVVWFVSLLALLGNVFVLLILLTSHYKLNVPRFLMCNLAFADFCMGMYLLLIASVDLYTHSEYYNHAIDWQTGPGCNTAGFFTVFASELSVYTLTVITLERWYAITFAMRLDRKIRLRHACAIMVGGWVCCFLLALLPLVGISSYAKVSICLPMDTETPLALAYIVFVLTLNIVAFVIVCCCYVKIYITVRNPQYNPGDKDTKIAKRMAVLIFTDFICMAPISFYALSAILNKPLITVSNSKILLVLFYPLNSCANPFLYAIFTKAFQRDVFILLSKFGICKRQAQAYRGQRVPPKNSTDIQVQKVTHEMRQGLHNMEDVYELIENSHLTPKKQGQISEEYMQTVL

Assay [11] can be described thus: qHTS assay to identify small molecule agonists of the estrogen receptor alpha (ER-alpha) signaling pathway in the presence of an antagonist - cell viability counter screen (AID 1259386).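 Also: cells exposed to compounds for 22 h at 37 °C before the viability read; nearly all actives have a fitted effect of over 30% in size.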 Also: potency is read from the fitted curve at half-maximal effect. An outline of the steps: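 In this counter screen, compound effects on VM7Luc4E2 viability were tested in the presence of the antagonist ICI-182,780 at 10.0nM final. Compounds were dosed at 15 concentrations, exposure lasted 22hr, and the CellTiter-Fluor signal was read.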

Assay [12] in a line: qHTS assay to identify small molecule phospholipidosis (PLD) inducers (AID 1259344; active = well fitted curve in the direction sought with a large enough effect; an effect the other way counts as inactive or inconclusive). Put shortly:
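Phospholipid accumulation was scored by imaging: fixed, Hoechst-counterstained HepG2 cells stained with LipidTOX Red after 24 h compound exposure at 37 C. Read-outs were pit count and pit intensity per well or per cell, with amiodarone and DMSO controls.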

Assay [13] can be described thus: qHTS assay to identify small molecule HDAC inhibitors - cell viability counter screen (AID 1259365). Also: nearly all actives have a fitted effect of over 50% in size. Also: potency is read from the fitted curve at half-maximal effect. An outline of the steps:
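Counter screen in wild-type HCT-116 cells: compounds dissolved in DMSO are pin-transferred onto overnight-plated cells and left 2hr at 37C. ATP-based CellTiter-Glo luminescence then measures viable cells.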

The nature of assay [14]: qHTS assay to identify small molecule agonists of the sonic hedgehog signaling (Shh) pathway - cell viability counter screen (AID 1259366). Also: potency is read from the fitted curve at half-maximal effect; nearly all actives have a fitted effect of over 50% in size. Put shortly: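 Cells are plated at 2,000 per well and left 4hr at 37C, 5% CO2 before compound addition. After 23hr of treatment, CellTiter-Fluor reagent is added for 1hr at 37C and fluorescence is measured.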
The target of assay [15] is Estrogen receptor (Homo sapiens) (UniProt P03372). Nature of the assay: qHTS assay to identify small molecule agonists of the estrogen receptor alpha (ER-alpha) signaling pathway in the presence of an antagonist (AID 1259383; calls by dose curve; also: top concentration of the series differs between compounds; nearly all actives have a fitted effect of over 15% in size). An outline of the steps: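 Readout was ERE-driven luciferase luminescence in VM7Luc4E2 cells, which express full-length ER-alpha endogenously. Compounds were tested at 15 concentrations for 22hr alongside 10.0nM ICI-182,780 (final concentration).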
Estrogen receptor (Homo sapiens), sequence (P03372 whole entry, looked up): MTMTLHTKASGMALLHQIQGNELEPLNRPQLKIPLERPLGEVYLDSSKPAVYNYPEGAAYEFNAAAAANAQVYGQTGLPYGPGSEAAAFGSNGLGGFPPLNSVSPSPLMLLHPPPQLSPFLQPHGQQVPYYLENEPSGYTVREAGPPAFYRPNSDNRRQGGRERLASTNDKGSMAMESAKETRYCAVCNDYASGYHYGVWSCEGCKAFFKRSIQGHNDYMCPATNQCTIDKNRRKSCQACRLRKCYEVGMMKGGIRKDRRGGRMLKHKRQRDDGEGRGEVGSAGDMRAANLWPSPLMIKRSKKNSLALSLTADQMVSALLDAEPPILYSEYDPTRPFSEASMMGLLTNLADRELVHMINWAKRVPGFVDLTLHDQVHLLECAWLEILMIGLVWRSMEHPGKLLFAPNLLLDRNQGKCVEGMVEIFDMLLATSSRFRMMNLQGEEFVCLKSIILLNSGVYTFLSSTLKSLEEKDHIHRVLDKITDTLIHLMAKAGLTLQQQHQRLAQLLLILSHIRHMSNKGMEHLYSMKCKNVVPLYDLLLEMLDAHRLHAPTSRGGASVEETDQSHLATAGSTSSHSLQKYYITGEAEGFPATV

Assay [16] in a line: qHTS assay to identify small molecule agonists of the estrogen receptor beta (ER-beta) signaling pathway - cell viability counter screen (AID 1259380). Also: potency is read from the fitted curve at half-maximal effect; nearly all actives have a fitted effect of over 30% in size. Put shortly: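 Steps: plate ER-beta-UAS-bla HEK293T cells, rest 6 hr; add compounds in DMSO; incubate 16 hr at 37C, 5% CO2; add FRET substrate 2 hr; add CellTiter-Glo, wait 30 min at room temperature; read luminescence.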
Assay [17] addresses Estrogen receptor beta (Homo sapiens) (UniProt Q92731). Description: qHTS assay to identify small molecule agonists of the estrogen receptor beta (ER-beta) signaling pathway (AID 1259377; active = well fitted activation curve with a large enough effect in the signal ratio in the repeat runs, not every such curve was filed as active; the % refers to the signal ratio). Put shortly: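 Agonist mode cell assay in GripTite HEK293T cells expressing an ER-beta fusion that drives beta-lactamase from an Upstream Activator Sequence; 16 hr compound exposure at 37C, then 2 h LiveBLAzer B/G FRET substrate at room temperature, fluorescence read-out.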

Assay [18] addresses Estrogen receptor (Homo sapiens) (UniProt P03372). Nature of the assay: qHTS assay to identify small molecule antagonists of the estrogen receptor alpha (ER-alpha) signaling pathway using the BG1 cell line in the presence of 0.1 nM 17-beta-estradiol (AID 1259244). Also: nearly all actives have a fitted effect of over 50% in size. An outline of the steps:
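Reporter is a stably transfected luciferase under four estrogen responsive elements in VM7Luc4E2 cells expressing native full-length ER-alpha; inhibition of 0.1 nM (final) 17beta-estradiol-driven signal over 22 h is read by luminescence.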

The target in assay [19] is Estrogen receptor beta (Homo sapiens) (UniProt Q92731). Nature of the assay: qHTS assay to identify small molecule antagonists of the estrogen receptor beta (ER-beta) signaling pathway (AID 1259378; active = well fitted inhibition curve with a large enough effect in the signal ratio in the repeat runs, not every such curve was filed as active; the % refers to the signal ratio; also: potency is read from the fitted curve at half-maximal effect). An outline of the steps:
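Antagonist mode: compounds added to beta-lactamase reporter HEK293T ER-beta-UAS cells stimulated with E2 (1nM final), 16 hr at 37C. LiveBLAzer B/G FRET substrate, 2 hours room temperature, fluorescence read-out.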

Several values for one entry are separate records, joined by “and”; a condition that tells them apart may be missing. Identical values can stand only once. Records with an inconclusive call do not appear. Where a structure was tested more than once in an assay, its records may differ in their call. Activity calls are given as the source filed them. Unless noted, calls follow the shape of the dose curve; as a rule, active = well fitted curve in the direction sought with a large enough effect in the repeat runs; inconclusive = weak or mixed curves; inactive = no such curve, though single readings can be large; an effect the other way counts as inactive or inconclusive.

Estrogen receptor beta (Homo sapiens), sequence (Q92731 whole entry, looked up, the tested form may be a part): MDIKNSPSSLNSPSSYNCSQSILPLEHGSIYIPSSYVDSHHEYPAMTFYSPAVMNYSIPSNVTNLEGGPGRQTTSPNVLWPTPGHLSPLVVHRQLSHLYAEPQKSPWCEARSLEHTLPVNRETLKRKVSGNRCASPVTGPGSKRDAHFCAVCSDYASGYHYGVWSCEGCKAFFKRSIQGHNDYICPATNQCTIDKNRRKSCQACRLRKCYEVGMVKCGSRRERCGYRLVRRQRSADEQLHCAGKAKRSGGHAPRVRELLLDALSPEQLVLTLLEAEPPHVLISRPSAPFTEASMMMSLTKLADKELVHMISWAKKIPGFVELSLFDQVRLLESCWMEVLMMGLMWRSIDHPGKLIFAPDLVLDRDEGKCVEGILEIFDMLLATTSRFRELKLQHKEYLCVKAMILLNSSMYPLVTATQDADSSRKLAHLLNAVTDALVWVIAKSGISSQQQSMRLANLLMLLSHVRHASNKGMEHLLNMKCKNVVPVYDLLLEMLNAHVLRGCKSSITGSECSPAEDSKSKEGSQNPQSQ
Androgen receptor (Homo sapiens), sequence (P10275 whole entry, looked up): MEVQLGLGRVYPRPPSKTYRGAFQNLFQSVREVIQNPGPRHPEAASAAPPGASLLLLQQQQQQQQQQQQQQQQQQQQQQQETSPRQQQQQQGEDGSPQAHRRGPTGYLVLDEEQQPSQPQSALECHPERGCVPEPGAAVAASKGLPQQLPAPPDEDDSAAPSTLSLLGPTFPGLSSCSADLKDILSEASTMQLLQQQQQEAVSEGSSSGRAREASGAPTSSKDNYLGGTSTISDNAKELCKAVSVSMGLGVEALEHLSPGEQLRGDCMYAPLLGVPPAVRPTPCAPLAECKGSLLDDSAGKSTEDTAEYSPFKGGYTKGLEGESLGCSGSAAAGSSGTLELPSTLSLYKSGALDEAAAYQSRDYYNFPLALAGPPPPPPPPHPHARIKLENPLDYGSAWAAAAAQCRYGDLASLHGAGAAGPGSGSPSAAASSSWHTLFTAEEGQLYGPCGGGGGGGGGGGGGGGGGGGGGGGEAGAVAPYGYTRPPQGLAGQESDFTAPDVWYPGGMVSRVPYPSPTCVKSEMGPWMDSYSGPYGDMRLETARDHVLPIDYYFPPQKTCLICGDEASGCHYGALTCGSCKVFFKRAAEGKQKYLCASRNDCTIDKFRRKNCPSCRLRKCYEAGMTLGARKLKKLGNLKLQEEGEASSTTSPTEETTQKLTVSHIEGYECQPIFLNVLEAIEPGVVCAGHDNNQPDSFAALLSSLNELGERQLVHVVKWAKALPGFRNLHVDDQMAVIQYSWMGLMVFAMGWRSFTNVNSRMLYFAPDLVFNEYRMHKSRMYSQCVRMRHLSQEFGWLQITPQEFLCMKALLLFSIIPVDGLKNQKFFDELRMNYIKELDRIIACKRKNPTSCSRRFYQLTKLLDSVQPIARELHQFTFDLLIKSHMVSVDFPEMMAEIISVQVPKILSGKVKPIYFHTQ

For the molecule `CC/C(=C(\c1ccc(O)cc1)c1ccc(OCCN(C)C)cc1)c1ccccc1`, the Potency in assay [1] is 61.3 µM (active); in [3] it was 30.7 µM (active); in assay [5] it was 9.71 µM (active); in [6], 61.3 µM (active); in assay [8] it was 27.4 µM (active); in assay [10], 77.1 µM (active). The Potency in assay [11] is 68.7 µM (active). In addition, the Potency result in [2], in assay [4] and in [7] was “inactive” throughout. Moreover, the outcome in assay [9] was inactive.

Take `NC(=NCCCCCCN=C(N)/N=C(\N)Nc1ccc(Cl)cc1)/N=C(\N)Nc1ccc(Cl)cc1`: the Potency result in assay [12], in assay [2], in [4], in assay [10] and in assay [11] was “inactive” in each case. Moreover, the Potency in [13] was 44.1 µM (active) and 60.8 µM (active) and inactive; in assay [14] it was 48.1 µM (active) and 24.8 µM (active) and 54.2 µM (active); in assay [3], 60.6 µM (active) and 43 µM (active) and inactive; in [6], 62.2 µM (active) and 60.8 µM (active) and inactive; in assay [8], 60.6 µM (active) and 48.3 µM (active) and 44.1 µM (active). Further, the call in assay [9] was inactive.

For the molecule `COc1ccc(-c2ccc3cc(C(=O)O)ccc3c2)cc1C12CC3CC(CC(C3)C1)C2`, the Potency result in [12], in assay [13], in [3], in assay [4], in assay [5] and in [8] was “inactive” throughout. Moreover, the Potency result in [15] and in assay [11] was “inactive” throughout. Besides, the molecule was called inactive in assay [9].

Regarding `N=C1N=C(N)c2cc3ccccc3cc21`, the Potency entry in [12], in assay [13], in [4] and in assay [15] was “inactive” in each case. In addition, the Potency in assay [3] is 24.3 µM (active); in assay [5] it was 0.969 µM (active); in [16] it was 21.7 µM (active).

On to `COc1ccc(CN2CCN(C(c3ccc(F)cc3)c3ccc(F)cc3)CC2)c(OC)c1OC`, for which the Potency entry in [2], in [13] and in assay [4] was “inactive” in each case. Also, the values for the Potency in [6] and in [8] were 26.6 µM (active) and 10.6 µM (active), respectively. Besides, the molecule was called inactive in [9].

Consider `CCOc1nc2cccc(C(=O)OC(C)OC(=O)OC3CCCCC3)c2n1Cc1ccc(-c2ccccc2-c2nn[nH]n2)cc1` (centres undefined), for which the Potency entry in [2], in assay [4], in assay [17], in assay [15], in assay [10] and in [11] was “inactive” in each case. The Potency in assay [5] is 21.7 µM (active); in assay [16], 13.7 µM (active); in [8], 19.3 µM (active). For the same molecule, the outcome in assay [9] was inactive.

On to `CCCCCCCCCCCCCCCC[N+](C)(C)CCN(Cc1ccc(OC)cc1)c1ncccn1`, for which the Potency entry in assay [18], in [12], in assay [2], in assay [4], in [15] and in assay [11] was “inactive” in each case. Further, the Potency in assay [16] was 11.9 µM (active); in [8], 13.3 µM (active). In assay [9], the result was inactive.

`Cc1[nH]cnc1C[C@H]1CCc2c(C)c3ccccc3n2C1=O`: the Potency result in [2], in assay [13], in [4] and in assay [17] was “inactive” each time. In addition, the Potency in assay [19] was 29.9 µM (active); in assay [16], 4.74 µM (active).

The record behind these values is PubChem BioAssay (Tox21).
